Measurements reported in PubChem BioAssay (NCATS).
Unmarked numbers belong to inactive results. Activity calls are given as the source filed them. Calls come from the whole dose curve; as a rule, active = well fitted curve in the direction sought with a large enough effect; inactive = no such curve, though single readings can be large or run the other way.

Assay: qHTS for small molecule inhibitors of Yes1 kinase: Counter Assay (AID 686950);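 note: no kinase present so only ADP-Glo detection of a fixed ADP amount is tested; luminescence from ADP-Glo reporting ADP in a fixed ATP and ADP mixture; 0% = DMSO wells with ATP plus ADP and -100% = ATP-only wells without ADP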
Conditions: series mostly up to 76.9 µM; activity change, negative = inhibition: at the top concentration
Method in brief: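 ADP-Glo luminescence read after a 60 min room-temperature incubation of compound with an ATP/ADP mix (0.08 mM/0.02 mM) and no kinase, following a 20 min compound preincubation. Signal scaled between ATP+ADP (max) and 0.1 mM ATP-only (min) wells; Tris pH 7.5, Mg2+, DTT.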

Compound	activity change, negative = inhibition	outcome
NC(=O)C1CCCc2c1[nH]c1ccc(Cl)cc21 (configuration not stated)	4.04%	
NC(=O)c1ccc(-c2nc(-c3ccc4c(c3)OCO4)c(-c3ccccn3)[nH]2)cc1		inactive
CCOc1cc(C=C2C(=O)N(c3ccccc3)N=C2C)cc(Cl)c1OCC(=O)OC	4.6%	
CCCc1nn(C)c2c(=O)[nH]c(-c3cc(S(=O)(=O)N4CCN(C)CC4)ccc3OCC)nc12	-0.279%	
CCc1cc(Nc2nccc(-c3c(-c4ccc(OC)c(C(=O)Nc5c(F)cccc5F)c4)nc4ccccn34)n2)c(OC)cc1N1CCC(N2CCN(S(C)(=O)=O)CC2)CC1	0.751%	
Cc1ccnc(NS(=O)(=O)c2ccc(NC(=O)Nc3ccc(S(=O)(=O)Nc4nccc(C)n4)cc3)cc2)n1	2.48%	
CCCCCCCc1ccc(CCc2cccc(O)c2C(=O)O)cc1	5.61%	
CC(C)(C)OC(=O)CN(Cc1ccc(Cl)cc1)Cc1ccc([N+](=O)[O-])s1	0.92%	
O=c1[nH]c(-c2ccc(C(F)(F)F)cc2)nc2c1CSCC2	4.88%	
O=C(O)CCc1ccc(NCc2cccc(Oc3ccccc3)c2)cc1	-0.669%	
Cc1cccc(-c2nn(C(=S)Nc3ccccc3)cc2-c2ccnc3ccccc23)n1	6.34%	
CCOc1cc(C(=O)Nc2ccc(Cl)c(-c3nc4ccccc4[nH]3)c2)cc(OCC)c1OCC	1.18%	
Cc1n[nH]c(C)c1Cc1sc2c(c1C(=O)N1C[C@H](O)CO1)c(=O)n(C)c(=O)n2CC(C)C	-0.191%	
CCC(C)(C)C(=O)O[C@H]1C[C@@H](C)C=C2C=C[C@H](C)[C@H](CC[C@@H]3C[C@@H](O)CC(=O)O3)[C@H]21	3.33% [at 47.8 µM]	
CS(=O)(=O)c1cccc(CNc2nc(Nc3ccc4c(c3)CCC(=O)N4)ncc2C(F)(F)F)c1	3.22%	
N#CC[C@H](C1CCCC1)n1cc(-c2ncnc3[nH]ccc23)cn1	0.597%	
CC[C@@H](C)[C@H](NC(=O)[C@H](CC1CCCCC1)NC(=O)c1ccno1)C(=O)N1CCC2(CCc3ccccc32)CC1	2.54%	
Oc1cccc(-c2nc(N3CCOCC3)c3oc4ncccc4c3n2)c1	4.13%	
Cc1c(CN2CCN(C(=O)C(C)C)CC2)sc2c(N3CCOCC3)nc(-c3cnc(N)nc3)nc12	5.73%	

Compound	activity change, negative = inhibition	outcome
CC(c1cc2ccccc2s1)N(O)C(N)=O (configuration not stated)	-0.58% [at 154 µM]	
Cn1c(=O)c(F)c(Nc2ccc(I)cc2F)c2c(=O)n(C[C@@H](O)CO)cnc21	3.74%	
Cc1ccc(NC(=O)c2cccc(C(C)(C)C#N)c2)cc1Nc1ccc2ncn(C)c(=O)c2c1	-3.58%	
CN([C@@H](Cc1ccc(OS(=O)(=O)c2cccc3cnccc23)cc1)C(=O)N1CCN(c2ccccc2)CC1)S(=O)(=O)c1cccc2cnccc12	0.76%	
Cc1cc(-c2ccc(CC(=O)Nc3ccc(-c4cccnc4)cc3)cc2)ccn1	-0.0327%	
Cc1cc(SCc2sc(-c3ccc(C(F)(F)F)cc3)nc2C)ccc1OCC(=O)O	2.46%	
CCOc1cc(N2CCC(O)CC2)ccc1Nc1ncc2c(n1)N(C)c1ccccc1C(=O)N2C	4.96%	
COCCNCCCn1c(C(=O)CF)c(-c2ccc(C)cc2)c2c(N)ncnc21	-0.0558%	
C[C@]1(c2nc3c(C(N)=O)cccc3[nH]2)CCCN1	5.08%	
COc1c(Cl)cc2c([nH]c3cnccc32)c1NC(=O)c1cccnc1C	3.29%	
Cc1c(CCOc2ccc(C(=O)O)cc2)c2cc(Cl)ccc2n1C(c1ccccc1)c1ccccc1	1.78%	
CCOc1ccc(Cc2cc([C@@H]3O[C@H](CO)[C@@H](O)[C@H](O)[C@@H]3O)ccc2Cl)cc1	2.26%	
CCn1c(-c2nonc2N)nc2c(C#CC(C)(C)O)ncc(OC[C@H]3CCCNC3)c21	-2.27%	
CC(C)c1onc(-c2c(Cl)cccc2Cl)c1COc1ccc(/C=C/c2cccc(C(=O)O)c2)c(Cl)c1	-0.232%	
C/C(=C\C(=O)Nc1ccccc1C(=O)O)c1ccc2ccccc2c1	4.65%	
O=C(NOC[C@H](O)CO)c1ccc(F)c(F)c1Nc1ccc(I)cc1F	2.63%	
CCCS(=O)(=O)Nc1ccc(F)c(C(=O)c2c[nH]c3ncc(Cl)cc23)c1F	-1.34%	
Cc1ccc2c(c1)C(=O)[C@@]1(O)CCN(c3ccccc3)C1=N2	-9.74%	
